Test results as given in PubChem BioAssay AID504467 (National Center for Advancing Translational Sciences (NCATS), 2011).
The campaign covered roughly 330,000 compounds. About 7,700 (2.3%) were called active. About 26% were inconclusive and are not listed. The sample as a whole holds a higher share of actives than the screen did. Unmarked numbers belong to inactive results. Calls follow the shape of the dose curve; as a rule, active = well fitted inhibition curve with a large enough effect; inconclusive = small, poorly fitted or top-dose-only effect, or effect the other way; inactive = flat fitted curve, though single readings scatter.

Test: qHTS screen for small molecules that inhibit ELG1-dependent DNA repair in human embryonic kidney (HEK293T) cells expressing luciferase-tagged ELG1; also: nearly all actives have a fitted effect of over 55% in size
Conditions: HEK293T ELG1-luciferase reporter, luminescence, 16 h, DNA damage induced by 5-fluorouridine; series mostly up to 46.1 µM; activity change, negative = inhibition: at the top concentration
In short: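 Cells (2,000 per well) received 5-fluorouridine plus test compound or DMSO and were incubated 16 hr at 37 °C, 5% CO2. Luciferase activity was read by luminescence 30 min after ONE-Glo addition; signal suppression marked inhibition of damage-induced ELG1 function.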
% is scaled to controls: 0 for no effect and ±100 for the full control effect; potency is read from the fitted curve at half-maximal effect.

Structure (SMILES) | activity change, negative = inhibition [%] | Potency
CCCCCCC(=O)Nc1nc(C)c(-c2csc(Nc3cc(Cl)ccc3OC)n2)s1 | -5.51 | –
Nc1nnnn1/N=C/c1cc([N+](=O)[O-])ccc1O | -2.35 | –
O=[N+]([O-])c1ccccc1Nc1ccc(O)cc1 | -19 | –
Cn1c(=O)c2c(SCC(=O)NCC3CCCO3)nc(CC(C)(C)C)nc2n(C)c1=O (stereo not drawn) | -10 | –
O=C(COC(=O)c1cccc(Cl)c1)NC(=O)NCc1ccccc1 | 17.8 | –
CC(C)c1ccc(Cc2nnc(NCCCO)[nH]c2=O)cc1 | -0.109 | –
CC(C)(C)CC(C)(C)NCC(O)COCCOc1ccc(Br)cc1 (stereo not drawn) | – | 23.1 µM (active)
COc1cccc(C2CC(c3ccccc3)=NN2S(=O)(=O)c2ccccc2)c1OC (stereo not drawn) | -10.5 | –
O=C(CSCC(=O)Nc1cccc([N+](=O)[O-])c1)Nc1ccccc1 | 15.4 | –
CCN(C(=O)COC(=O)/C=C/c1nc2ccccc2s1)C1CCS(=O)(=O)C1 (stereo not drawn) | – | 9.2 µM (active)
COc1cc(N)c(Cl)cc1C(=O)OCC(=O)c1ccc2c(c1)NC(=O)CO2 | – | 3.66 µM (active)
O=c1ccc(S(=O)(=O)N2CCCC2)cn1Cc1nc(-c2ccccc2)no1 | -15.5 | –
O=C(Nc1ccccc1F)c1ccc(S(=O)(=O)N2CCCCCC2)cc1 | -0.132 | –
Cc1ccc(NC(=O)COC(=O)C2CC2)cc1S(=O)(=O)N1CCOCC1 | 10.1 | –
CCN(CC(=O)NCc1cccs1)S(=O)(=O)c1ccc(NC(C)=O)cc1 | 8.48 | –
COc1cc(C(=O)NCc2ccc(-n3cccc3)cc2)cc(OC)c1OC | 14.2 | –
CC1CCC(NS(=O)(=O)c2ccc3c(c2)CC(=O)N3)CC1 (stereo not drawn) | 22.5 | –
OC(COc1ccccc1)Cn1cc(Br)cn1 (stereo not drawn) | 11.2 | –
COc1ccccc1CNC(=O)COn1nnc2ccc(S(=O)(=O)N3CCOCC3)cc21 | -1.32 | –
COc1cc2ccccc2cc1C(=O)Nc1ccc(N2CCOCC2)cc1 | 0.106 | –
COC(=O)c1c(NC(=O)c2ccccc2F)sc2c1C(C(=O)OC)CC2 (stereo not drawn) | -3.34 | –

Structure (SMILES) | activity change, negative = inhibition [%] | Potency
O=C(Nc1ccc(N2CCOCC2)cc1)c1cccc(S(=O)(=O)N2CCOCC2)c1 | -1.34 | –
CCOc1ccc(NC(=O)CCC(=O)N/N=C/c2ccc([N+](=O)[O-])s2)cc1 | -21.4 | –
Cc1ccc(C(=O)Nc2ncccc2C)cc1S(=O)(=O)N1CCOCC1 | 17.9 | –
O=C1CCC/C=C/C[C@@H](CC(=O)N(CCO)Cc2ccccc2)C(=O)NC[C@H](c2ccccc2)O1 | 17 | –
COCCOC(=O)C1=C(C)N=c2s/c(=C\c3cccs3)c(=O)n2C1c1cccs1 (stereo not drawn) | – | 14.6 µM (active)
O=[N+]([O-])c1cc(Cl)cc(/C=N/NC(=S)Nc2cc(S(=O)(=O)N3CCOCC3)ccc2Cl)c1O | – | 20.6 µM (active)
Cc1ccc2[nH]c(=O)c(CN(CCCN(C)C)C(=O)Nc3cccc(Cl)c3)cc2c1 | 0 | –
O=C(COC(=O)c1ccccn1)NNC(=O)c1ccc(Br)cc1 | 14.1 | –
CC1=C/C(=N\S(=O)(=O)c2ccccc2)C(C(C)C)=CC1=O | -28.8 | –
FC(F)(F)c1nc2ccccc2nc1N/N=C/c1ccc(Cl)cc1 | -5.61 | –
CCCc1cc(=O)[nH]c(SCC(=O)Nc2ccc(C(=O)Nc3ccccc3OC)cc2)n1 | 4.86 | –
NS(=O)(=O)c1cccc(NC(=O)CSc2nc3ccccc3n2-c2ccccc2)c1 | – | 9.2 µM (active)
Nc1cc(N)nc(SCC(=O)Nc2cccc(S(=O)(=O)N3CCCCC3)c2)n1 | -0.272 | –
O=C(c1ccccc1-c1ccccc1)N1CCOCC1 | 1.69 | –
NC(=O)c1nsc(C(=O)N(CCCN2CCOCC2)C(C(=O)NC2CCCCC2)c2ccc(Cl)cc2)c1N (stereo not drawn) | 5.9 | –
Cc1ccccc1SCC(=O)OCC(=O)N1CC(=O)Nc2ccccc21 | 0 | –
CCN1C(=O)[C@@H]2[C@@H](c3ccc(-c4ccc(OC)cc4)c(OC)c3)N3CCC[C@@]3(C(=O)OC)[C@@H]2C1=O | 9.25 | –
CC(=O)Nc1ccc(-c2csc(NC(=O)Nc3ccccc3)n2)cc1 | – | 7.3 µM (active)
O=C(CCS(=O)(=O)Cc1ccccc1)Nc1ccc2c(c1)OCCO2 | 21.4 | –
CCOc1ccc(CN2CCCN(C)CC2)cc1 | 9.71 | –
CCOC(=O)[C@@H]1[C@H]2COc3ccc(Br)cc3[C@H]2N2C(=O)N(c3ccc(C)cc3)C(=O)[C@@]12C | -1.2 | –

Structure (SMILES) | activity change, negative = inhibition [%] | Potency
CCc1ccc(CN(C)C(=O)C2CCC(=O)N(Cc3cccc(OC)c3)C2)nc1 (stereo not drawn) | 16.9 | –
COc1ccccc1-c1nn(Cc2ccccc2)cc1C(=O)N1CCN(c2ncccn2)CC1 | -22.5 | –
Cc1ccccc1N1CCN(C2CCCN(C(=O)c3cn4c(C)cccc4n3)C2)CC1 (stereo not drawn) | – | 16.4 µM (active)
CCN1CCN(C2CCCCC2NS(=O)(=O)c2ccc(Cl)cc2)CC1 (stereo not drawn) | 10.8 | –
CSc1nc(C)cc(SC(C(C)=O)C(=O)Nc2ccccc2)n1 (stereo not drawn) | 4.04 | –
CCCN(CCC)c1ccc(C(O)c2nnc(-c3ccccc3)o2)cc1 (stereo not drawn) | – | 20.6 µM (active)
CC1CCCCN1S(=O)(=O)CCNC(=O)c1ccccc1 (stereo not drawn) | 10.3 | –
C/C=C/C(=O)Nc1ccc(N2CCN(c3ccc(C(F)(F)F)cn3)CC2)nc1 | -9.39 | –
CC1CC(=O)Nc2ccccc2N1C(=O)COc1ccc2cc(Br)ccc2c1 (stereo not drawn) | -1.49 | –
C=C(C)COc1ccc(-c2nc(N)ncc2-c2ccccc2OC)c(O)c1 | -24.3 | –
CC(C)C(=O)NC(=S)Nc1ccccc1F | 3.5 | –
CCn1cc(C(=O)NCC2CCCO2)c(=O)c2cc(S(=O)(=O)N3CCCCC3)ccc21 (stereo not drawn) | -15.3 | –
CC(=O)c1c(C)[nH]c(C(=O)COC(=O)c2cccc(S(=O)(=O)N(C)c3ccccc3)c2)c1C | – | 18.4 µM (active)
O=C(OCC(=O)N1CCCCCC1)c1ccc(Cl)nc1 | 0.267 | –
O=C(c1cccs1)n1nc(NCc2ccccc2)nc1NCc1ccccc1 | – | 25.9 µM (active)
Cc1cc(-c2ccccc2)n2nc(C)c(-c3ccccc3)c2n1 | 29.7 | –
COc1cc(OC)cc(-c2c(C#Cc3ccsc3)c3cc(-c4ccc(OC)cc4F)ccc3n2C)c1 | 20.3 | –
CCCCC(=O)Nc1nnc(S(=O)(=O)N(C)Cc2ccco2)s1 | 3.15 | –
COCCN(CCOC)C(=S)Nc1ccccc1Cl | 6.84 | –
O=C(Cn1cnc2c(OCc3ccccc3)ncnc21)NCCCn1ccnc1 | 13.1 | –
Cc1ccc(OCC(=O)Nc2ccc(N3CCN(C(=O)c4ccco4)CC3)cc2)c(C)c1 | – | 10.3 µM (active)
